From PubChem BioAssay (NCI)
About 83,000 compounds went through this panel and 20% of them were active in at least one assay; those are over-represented in the sample as a whole.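 The test compound was applied at a single concentration to cells in 96-well plates for 48 hours, and percent growth was recorded.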 The source made the active and inactive calls. Rule for the calls: active = growth percent below 10; inactive = the rest.

tested on: TK-10 renal; experiment: NCI-60 one-dose screen, 48 h (100 = growth as untreated, 0 = no growth, -100 = all killed); conditions: 10 µM unless noted

Compound | growth
CCS(=O)(=O)Nc1cccc(Nc2c3cccc(C)c3nc3c(C)cccc23)c1OC | 29.2% (inactive)
Cc1nn(-c2ccccc2)c2nc3c(nc12)C1=NCCN1C(c1ccc(Cl)cc1)N3 (configuration not stated) | 94.4% (inactive)
O=C(Nc1cccc(C2=NCCN2)c1)c1ccc(N=Nc2ccc(C(=O)Nc3cccc(C4=NCCN4)c3)cc2)cc1 | 40.2% (inactive)
COC(=O)[C@@H](Cc1c[nH]c2ccccc12)NC(=O)/C=C/c1ccccc1 | 54.1% (inactive)
CCOC(=O)C(CCCCC(NC(C)=O)(C(=O)OCC)C(=O)OCC)(NC(C)=O)C(=O)OCC | 97.9% (inactive)
COc1ccc(-c2cc(-c3cc4ccccc4oc3=O)n(-c3ccccc3)n2)cc1 | 141% (inactive)
CC(C)N(C(=S)SSC(=S)N(C(C)C)C(C)C)C(C)C | 100% (inactive)
CCOC(OCC)c1cnc2nc(NC(C)=O)[nH]c(=O)c2n1 | 104% (inactive)
CC(C)(C)c1cc(C[P+](c2ccccc2)(c2ccccc2)c2ccccc2)cc(C(C)(C)C)c1O | -3.05% (active)
N#Cc1ccc(-c2ccc(-c3cccs3)o2)cc1F | 89.9% (inactive)
CCN(C(=O)CCl)C(C)(C)C(SSSC(c1ccc(Cl)cc1)C(C)(C)N(CC)C(=O)CCl)c1ccc(Cl)cc1 (configuration not stated) | 101% (inactive)
N=C(N)c1ccc(-c2ccc(-c3ccco3)o2)cc1F | 7.98% (active)
COc1ccc(/C=C/c2nc(NCCCN(C)C)c3ccccc3n2)cc1 | 89.3% (inactive)
COc1cc2c(cc1OC)-c1cc(OC)c(OC)cc1C(CN(C)C)C2 (configuration not stated) | 65.7% [100 µM] (inactive)
CCCCCCCCN=C(NCCCCCCCC)SCc1cccc2ccccc12 | -94.8% (active)
N=C(N)c1ccc(-c2ccc(-c3cccs3)s2)cc1F | -94.3% (active)
COc1ccc2nc(-c3ccc(-c4noc(-c5ccc(Cl)cc5)n4)cc3)[nH]c2c1 | 120% (inactive)
Cc1cccc2nc3ccccc3c(Nc3ccc(NS(C)(=O)=O)cc3)c12 | 78.6% (inactive)
CC(C)CCSc1nc(Nc2ccccc2)c(C#N)c(-c2ccc(F)cc2)n1 | 20.6% (inactive)
COc1cc(OC)cc(-c2ccc(-c3ccc(C(=N)N)s3)s2)c1 | -88.7% (active)

Compound | growth
COc1ccc(-c2ccc(-c3ccc(C(=N)N)s3)s2)cc1 | -90.7% (active)
C#CCO[C@H]1CC[C@H](OCC#C)[C@@H]2[C@H]1[C@H]1C[C@@H]3[C@@]4(C)CCC[C@@](C)(C(=O)OC)[C@@H]4CC[C@@]23C=C1C(C)C | 93.7% (inactive)
COC(=O)[C@H](Cc1cn(C)cn1)NC(=O)[C@H](CC(C)C)NC(=O)Nc1cc(C(F)(F)F)cc(C(F)(F)F)c1 | -98.5% [100 µM] (active)
O=C1CCCN1C1CCN2CCCc3cccc1c32 (configuration not stated) | 103% (inactive)
O=C(CCCN1CCC(O)(c2ccc(Br)cc2)CC1)c1ccc(F)cc1 | 96.6% (inactive)
COc1ccc(/C=N/NC(N)=S)c(OC)n1 | 112% (inactive)
CCN1C(=O)N(CC)C2C1N=C(SC)N2/N=C/C=C/c1ccccc1OC (configuration not stated) | 46.8% (inactive)
C/C(=N\Nc1ccc([N+](=O)[O-])cn1)c1ccc(N)cc1 | 105% (inactive)
N/C(=N\O)c1ncc(-c2ccc(C(F)(F)F)cc2)c(NC2CCCCCC2)n1 | -69.5% [100 µM] (active)
O=[N+]([O-])c1ccc(Sc2nc(Cl)nc(NC3CCCC3)n2)cc1 | -96.7% [100 µM] (active)
Cc1cc2nc(CN)[nH]c2cc1C | 104% (inactive)
ClC1=NC(Cl)C(Cl)=N/C1=N\c1ncn[nH]1 (configuration not stated) | -75.9% (active)
COc1ccc(CNc2c3ccccc3nc3ccccc23)cc1F | 36.1% (inactive)
CCOC(=O)C1C(=O)C=C(c2ccccc2)CC1c1sc(N(C)Cc2ccccc2)nc1Cl (configuration not stated) | 107% (inactive)
CCOC(=O)c1cc(C(=O)OCC)c(C)nc1C | 113% (inactive)
O=C1OCC2=C1C(c1ccccc1)c1cc3c(cc1N2CCO)CCC3 (configuration not stated) | 54.5% (inactive)
O=C(CC(=O)c1ccccc1F)Nc1ccc([N+](=O)[O-])cc1 | 91.7% (inactive)
Cc1cc(Nc2c3ccccc3nc3ccccc23)ccc1NS(C)(=O)=O | 56% (inactive)
COC(=O)CSc1ccc(Cl)cc1 | 104% (inactive)

tested on: ACHN renal; experiment: as above; conditions: 10 µM unless noted

Compound | growth
CCS(=O)(=O)Nc1cccc(Nc2c3cccc(C)c3nc3c(C)cccc23)c1OC | -1.64% (active)
Cc1nn(-c2ccccc2)c2nc3c(nc12)C1=NCCN1C(c1ccc(Cl)cc1)N3 (configuration not stated) | 87.3% (inactive)
COC(=O)[C@@H](Cc1c[nH]c2ccccc12)NC(=O)/C=C/c1ccccc1 | 39.2% (inactive)
CCOC(=O)C(CCCCC(NC(C)=O)(C(=O)OCC)C(=O)OCC)(NC(C)=O)C(=O)OCC | 104% (inactive)
COc1ccc(-c2cc(-c3cc4ccccc4oc3=O)n(-c3ccccc3)n2)cc1 | 73.2% (inactive)
CC(C)N(C(=S)SSC(=S)N(C(C)C)C(C)C)C(C)C | 98.2% (inactive)
CCOC(OCC)c1cnc2nc(NC(C)=O)[nH]c(=O)c2n1 | 103% (inactive)
CC(C)(C)c1cc(C[P+](c2ccccc2)(c2ccccc2)c2ccccc2)cc(C(C)(C)C)c1O | -10.8% (active)
N#Cc1ccc(-c2ccc(-c3cccs3)o2)cc1F | 64% (inactive)
CCN(C(=O)CCl)C(C)(C)C(SSSC(c1ccc(Cl)cc1)C(C)(C)N(CC)C(=O)CCl)c1ccc(Cl)cc1 (configuration not stated) | 78.2% (inactive)
N=C(N)c1ccc(-c2ccc(-c3ccco3)o2)cc1F | 12.2% (inactive)
COc1cc2c(cc1OC)-c1cc(OC)c(OC)cc1C(CN(C)C)C2 (configuration not stated) | 44.6% [100 µM] (inactive)
CCCCCCCCN=C(NCCCCCCCC)SCc1cccc2ccccc12 | -91.8% (active)
N=C(N)c1ccc(-c2ccc(-c3cccs3)s2)cc1F | -84.5% (active)
Cc1cccc2nc3ccccc3c(Nc3ccc(NS(C)(=O)=O)cc3)c12 | -27.1% (active)
CC(C)CCSc1nc(Nc2ccccc2)c(C#N)c(-c2ccc(F)cc2)n1 | 13.4% (inactive)
COc1cc(OC)cc(-c2ccc(-c3ccc(C(=N)N)s3)s2)c1 | -76% (active)
COc1ccc(-c2ccc(-c3ccc(C(=N)N)s3)s2)cc1 | -92.8% (active)
COC(=O)[C@H](Cc1cn(C)cn1)NC(=O)[C@H](CC(C)C)NC(=O)Nc1cc(C(F)(F)F)cc(C(F)(F)F)c1 | -100% [100 µM] (active)
COc1ccc(/C=N/NC(N)=S)c(OC)n1 | 100% (inactive)
CCN1C(=O)N(CC)C2C1N=C(SC)N2/N=C/C=C/c1ccccc1OC (configuration not stated) | 23.2% (inactive)
C/C(=N\Nc1ccc([N+](=O)[O-])cn1)c1ccc(N)cc1 | 97.8% (inactive)
N/C(=N\O)c1ncc(-c2ccc(C(F)(F)F)cc2)c(NC2CCCCCC2)n1 | -64.3% [100 µM] (active)
O=[N+]([O-])c1ccc(Sc2nc(Cl)nc(NC3CCCC3)n2)cc1 | -100% [100 µM] (active)
Cc1cc2nc(CN)[nH]c2cc1C | 112% (inactive)
COc1ccc(CNc2c3ccccc3nc3ccccc23)cc1F | 10.9% (inactive)
O=C1OCC2=C1C(c1ccccc1)c1cc3c(cc1N2CCO)CCC3 (configuration not stated) | 29.7% (inactive)
Cc1cc(Nc2c3ccccc3nc3ccccc23)ccc1NS(C)(=O)=O | 9.04% (active)
